Screening data deposited in PubChem BioAssay by several laboratories.
BJeLR lethal = kills HRASV12-expressing BJeLR cells | 0.17% of 300,000 active | AID 1554 | inhibition, % (test concentration not listed) | BJeLR (HRASV12) viability, CellTiter-Glo ATP luminescence, 48 h; in the data active = inhibition above about 50%
CCHF vOTU inh = blocks the CCHF virus ovarian tumor domain protease. CCHFV vOTU protease, Pep-AMC fluorescence. inhibition, % at 11.5 µM. 0.55% of 370,000 active. AID 651958; in the data active = inhibition above about 30%; note: 0% = vehicle wells with enzyme and 100% = no enzyme wells
Y pestis TopoI = Y. pestis Topo-I inhibition via cleavage products. Y. pestis Topo-I cleavage product accumulation, plate reader. 0.064% of 360,000 active. activity, % at 10 µM. AID 504884; in the data active = activity above about 50%, passing the limit was not always enough
PrP UTR inh = inhibition of PrP 5' UTR reporter expression; cell-based PrP 5' UTR mRNA reporter, plate reader; inhibition, % (no concentration beside the values); 0.35% of 340,000 active; AID 488862; in the data active = inhibition above about 52%; note: 0 = median of the neutral control wells
PfHsp40 rescue = restores yeast growth despite PfHsp40 toxicity; 0.68% of 340,000 active; AID 504582; S. cerevisiae expressing PfHsp40, growth rescue, ATP luminescence; growth rescue, % at 12.5 µM; in the data active = growth rescue above about 28%, passing the limit was not always enough;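 note: yeast W303a lacking pdr1 and pdr3 grown in galactose medium; growth measured after three days at 30 °C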
PrPC surface inh = inhibitors of human cell surface prion protein PrPC | P04156 | TR-FRET read-out | 0.43% of 370,000 active | inhibition, % at 13.8 µM; in the data active = inhibition above about 24%; note: 0% = median of the test wells and 100% = reference compound wells
Starred values were filed as active, the others as inactive; · = no result shown. Most compounds without a hit are left out; they make up all but 2% or so of the library.

SMILES | BJeLR lethal | CCHF vOTU inh | Y pestis TopoI | PrP UTR inh | PfHsp40 rescue | PrPC surface inh
CC(=C/c1ccc(C(C)C)cc1)/C=N/NC(=O)CSc1ccccn1 | -1 | 12 | 61* | -58 | 13 | 7
c1ccc2sc(NC3=NCCN3)nc2c1 | 3 | 9 | -3 | -52 | 186* | 2
Nc1ccn([C@@H]2O[C@H](C(=O)N3CCN(CCO)CC3)[C@@H](O)[C@H]2O)c(=O)n1 | · | -3 | · | · | · | 3
O=C(NCCCN1CCOCC1)c1cccc(NC(=O)c2ccccc2)c1 | -18 | -14 | 0 | -24 | 122* | 0
Fc1ccc2nc(-c3ccc(CN4CCC(n5nnc6ccccc65)CC4)cc3)c(-c3ccccc3)nc2c1 | · | -9 | · | · | · | 3
COc1ccc(NC(=O)NNC(=O)c2cc3ccccc3cc2O)cc1 | 0 | 3 | 10 | -33 | 90* | -4
CCC(ONc1ccccc1C(F)(F)F)(C(=O)NN(C)C)c1ccccc1 (stereo not drawn) | · | 8 | -5 | 2 | 54* | 4
O=C1NC[C@@H](Cc2cccc3ccccc23)N(CCc2cc(C(F)(F)F)cc(C(F)(F)F)c2)C1=O | 6 | 20 | 15 | -11 | 44* | -7
COc1ccc2cc3c(N)nn(C(=O)c4ccc(F)cc4)c3nc2c1 | 1 | 13 | -6 | 15 | 0 | 0
O=C(O)CN1C(=O)/C(=C\c2ccccc2OCc2ccccc2)SC1=S | · | 26 | 27 | · | · | -5
O=Cc1cc(OCc2ccccc2)ccc1[B-](F)(F)F | · | 2 | 3 | 1 | 160* | 11
COC(=O)C1Cc2c([nH]c3ccccc23)C2CCC(=O)N12 (stereo not drawn) | · | -9 | 7 | · | · | -6
O=C(CCc1ccccc1)N[C@H]1[C@H](OCc2ccccc2)CCC[C@@]12C(=O)N(Cc1ccccc1)c1ccc(-c3ccccn3)cc12 | · | 0 | · | · | · | 4
CCCCC[C@H](C)N1C[C@H](COCc2ccccc2)Oc2cc(N3CC[C@H](N(C)C)C3)ccc2S1(=O)=O | · | 18 | · | · | · | 5
COc1ccc(C(=O)CC(=O)C(=O)Nc2cccc(F)c2)cc1 | 1 | 19 | -14 | -15 | 39* | 4
CCN1CCN(CC(=O)Nc2cc(S(=O)(=O)N3CCCCC3)ccc2Cl)CC1 | · | -4 | 11 | -12 | 56* | -5
COC(=O)[C@]12C[C@H](CC(=O)NCCCN3CCCC3=O)C(=O)N(CCc3ccc(OC)c(OC)c3)C1=C[C@H](C(C)(C)C)O[C@@H]2C | · | 7 | · | · | · | 11
CC(=O)N(c1ccccc1)c1c(F)c(F)c(F)c(F)c1F | -7 | 6 | 7 | -1 | 34* | -12
Clc1ccc(-c2nnc3n2N=C(c2ccc(-c4ccccc4)cc2)CS3)c(Cl)c1 | · | 8 | · | · | · | -4
CN(Cc1ccco1)C(=O)c1cccc2c1C(=O)N(Cc1cccnc1)C2 | · | 0 | · | · | · | 1
Cc1ccc(/C=N/c2sc3c(c2C#N)CCC3)s1 | 4 | 14 | -7 | -83 | 43* | 3
Cc1cccc(CS(=O)(=O)c2nnc([C@H](Cc3ccccc3)NC(=O)OC(C)(C)C)o2)c1 | -16 | · | 3 | · | 373* | ·
CC1CN(c2ccnc3cc(Cl)ccc23)CCN1C(=O)c1ccc(Cl)cc1 (stereo not drawn) | · | · | · | · | · | -2
CS(=O)(=O)N(CCC(=O)O)Cc1ccccc1 | -5 | 10 | 0 | -9 | 77* | -5
CS(=O)(=O)c1sc(C#N)c2c1C(=O)CC(c1ccccc1)C2 (stereo not drawn) | 6 | -2 | 5 | 2 | 2 | 51*
SMILES | BJeLR lethal | CCHF vOTU inh | Y pestis TopoI | PrP UTR inh | PfHsp40 rescue | PrPC surface inh
O=C(CSc1nnc(-c2cccnc2)n1-c1ccccc1)Nc1ccc2c(c1)OCCO2 | · | -2 | · | · | · | 8
Clc1ccc(COC(Cn2ccnc2)c2ccc(Cl)cc2Cl)cc1 (stereo not drawn) | 3 | 13 | 62* | -23 | 93* | 13
CCOC(=O)[C@@]12CCCC3=C1N(CCC3)C(=O)[C@H]2CC(=O)N1CCCC1 | · | -2 | · | · | · | -1
CN(c1ccccc1)c1nc(N2CCCC2)nc(-n2ccnc2)n1 | 4 | 9 | 28 | 3 | 393* | 5
COc1ccc(/C=C/c2nc3ccccc3n2C)cc1 | 80* | -9 | 12 | 1 | -3 | 1
CC(=N/O)/C(=N\O)c1ccc(C)o1 | 9 | 17 | 8 | -12 | 242* | -1
CCN(CC)C(=O)O[C@H]1CC[C@@]23CCCN2C(=O)CCC[C@H]3[C@H]1C | · | · | · | · | · | 1
CC(C)(C)OC(=O)N1CCC(N[C@@H](Cc2ccccc2)C(=O)NCC(c2ccccc2)c2ccccc2)(C(=O)NC2CCCCC2)CC1 | · | · | · | · | · | -1
COc1ccc(/C=N/Nc2cc(C)nc(-n3nc(C)cc3C)n2)c(OC)c1 | 13 | 7 | 16 | 8 | 178* | 10
O=C(Cc1c[nH]c2ccccc12)Nc1ccc(Nc2cccnc2)c(-c2ccc(OC(F)(F)F)cc2)c1 | · | 18 | · | · | · | -3
COC(=O)c1ccc(C2C(Oc3ccc(OC)cc3)C(=O)N2CCc2ccc(F)cc2)cc1 (stereo not drawn) | 2 | -8 | 67* | -10 | 0 | -2
O=C(/C=C/c1ccccc1)Nc1scc(-c2ccccc2)c1C(=O)O | -1 | 16 | -14 | -69 | 51* | -4
COc1cccc(-c2ccc(CC[C@H]3O[C@H]4CC[C@H](CO)O[C@H]4C[C@H]3NS(C)(=O)=O)cc2)c1 | · | -4 | · | · | · | 3
Nc1[nH]c(C(=O)c2ccc(Br)cc2)c(-c2ccccc2Cl)c1C(=O)NCCc1c[nH]c2ccccc12 | · | 9 | · | · | · | -1
N#CCCCc1cn(-c2cccc(-c3noc4c3C(=O)N(CC(=O)N3CCOCC3)CC4)c2)nn1 | · | -2 | · | · | · | 9
CCC(C)Sc1cccc(-c2nc3cnccn3c2NC2CCCCC2)c1 (stereo not drawn) | · | 13 | 19 | -16 | 40* | 5
Cc1ccccc1Nc1n[nH]c(=S)s1 | · | -9 | 1 | · | · | -3
Cc1nc2ccc3nc(NC(=O)c4ccc5c(c4)OCCO5)sc3c2s1 | 2 | -3 | 13 | -37 | -1 | 4
CCOc1ccccc1CN1CCC(N2CCC(C(=O)NC3CC3)CC2)CC1 | 3 | 10 | -1 | -9 | 30* | -8
COC1=C(Nc2ccccc2)C(=O)c2ccccc2C1=O | 2 | 15 | 1 | -43 | -2 | 2
O=C(Nc1cccc(Cl)c1)ON=C1c2ccccc2-c2ccccc21 | 4 | -11 | -3 | -34 | 37* | -1
C=CCN(CC#CC(=C)C)CC1CC1 | · | -1 | · | · | · | -1
CCCCC(=O)NCCc1ccc(S(N)(=O)=O)cc1 | -1 | -5 | 8 | -21 | 2 | 9
CC1(C)OC(c2ccccc2)=C/C(=C/C=Nc2ccccc2)O1 | -2 | 10 | 4 | -37 | 0 | 4
N/C(=N\OC(=O)c1cccc(F)c1)c1ccccn1 | -5 | 12 | -2 | -50 | -1 | -4
COC(=O)c1ccc(Cn2cnc3c(sc4nc(N5CCOCC5)c5c(c43)CCCC5)c2=O)o1 | -6 | 2 | 52* | -8 | 3 | 6
CSc1ccccc1OCc1cc(C(=O)N2CCN(C)C(c3ccccc3)C2)no1 (stereo not drawn) | 3 | -2 | 34 | -13 | 78* | -2
C=CCN1[C@@H](CC(C)C)COc2cc(F)ccc2S1(=O)=O | · | 6 | · | · | · | -3
COc1cccc(-c2cc3nc(-c4ccccc4)cc(N4CCCC(O)C4)n3n2)c1 (stereo not drawn) | 1 | -43 | 12 | -21 | 72* | 12
